Activity calls are given as the source filed them. Unless noted, the rule behind the calls is not given here.
Assays:
[1] = compounds binding Alexa647 anti-His antibody – biochemical, small-molecule microarray, 635 nm fluorescence, artefact control for SMM control protein annotation, primary screen (AID 1128); details: higher = more signal;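 note: score merges feature fluorescence with signal-to-noise for each printed compound spot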
[2] = test system: Human papillomavirus type 1a E7 protein (residues 1-88); experiment: HPV1a E7 small-molecule binders, primary screen, biochemical, small-molecule microarray, residues 1-88, 635 nm (AID 1129); details: small-molecule microarray binding, fluorescence 635 nm; higher = more signal
[3] = molecular target: Focal adhesion kinase 1 (Homo sapiens) (UniProt Q05397); experiment: PTK2 protein binding on printed compound slides – biochemical, small-molecule microarray, 635/667 nm fluorescence, BSA, DTT, primary screen (AID 1130); details: 635 nm fluorescence, higher = more signal;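 note: composite of spot emission at 667 nm and signal to noise over triplicate slides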
Chain of Focal adhesion kinase 1 (Homo sapiens) (Q05397 whole entry, looked up): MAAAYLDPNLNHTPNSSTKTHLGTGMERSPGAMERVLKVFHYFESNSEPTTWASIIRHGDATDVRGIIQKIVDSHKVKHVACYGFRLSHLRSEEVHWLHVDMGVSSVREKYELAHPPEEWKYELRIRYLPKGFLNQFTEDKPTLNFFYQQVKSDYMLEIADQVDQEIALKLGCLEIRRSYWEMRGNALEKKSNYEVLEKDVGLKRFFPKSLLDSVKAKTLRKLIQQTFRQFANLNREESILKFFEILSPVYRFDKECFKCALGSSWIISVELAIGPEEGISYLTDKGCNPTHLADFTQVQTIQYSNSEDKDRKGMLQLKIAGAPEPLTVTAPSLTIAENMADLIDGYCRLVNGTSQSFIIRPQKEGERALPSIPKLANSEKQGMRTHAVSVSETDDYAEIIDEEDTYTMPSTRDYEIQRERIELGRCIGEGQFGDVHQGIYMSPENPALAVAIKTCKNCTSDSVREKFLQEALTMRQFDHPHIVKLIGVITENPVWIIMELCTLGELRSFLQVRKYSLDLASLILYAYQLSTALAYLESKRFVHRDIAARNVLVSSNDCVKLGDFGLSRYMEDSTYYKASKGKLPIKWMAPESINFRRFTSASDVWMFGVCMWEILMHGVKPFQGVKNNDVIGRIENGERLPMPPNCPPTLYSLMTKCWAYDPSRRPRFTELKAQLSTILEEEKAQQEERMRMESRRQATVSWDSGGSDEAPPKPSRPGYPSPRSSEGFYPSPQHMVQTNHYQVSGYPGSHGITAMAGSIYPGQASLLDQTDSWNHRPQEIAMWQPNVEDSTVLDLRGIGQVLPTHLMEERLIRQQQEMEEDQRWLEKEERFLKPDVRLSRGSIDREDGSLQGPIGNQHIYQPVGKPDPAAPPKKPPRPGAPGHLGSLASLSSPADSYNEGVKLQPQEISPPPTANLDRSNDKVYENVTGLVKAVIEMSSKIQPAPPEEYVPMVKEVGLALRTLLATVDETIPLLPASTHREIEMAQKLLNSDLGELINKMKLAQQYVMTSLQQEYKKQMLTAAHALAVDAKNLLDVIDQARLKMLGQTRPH

[4] = test system: Fibrinogen (Alexa647-labelled); experiment: Alexa647-fibrinogen binding to printed small molecules – biochemical, small-molecule microarray, 635/667 nm fluorescence, artefact control for SMM control-protein annotation, profiling panel (AID 1131); details: fibrinogen-A647 binding fluorescence, higher = more signal;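 note: z-score merges 667 nm fluorescence with per-spot signal-to-noise over triplicate slides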
[5] = molecular target: Follistatin (Homo sapiens) (UniProt P19883); experiment: FST protein binding to printed compounds – biochemical, small-molecule microarray, 635/667 nm fluorescence, primary screen (AID 1132); details: 635 nm fluorescence, higher = more signal
Chain of Follistatin (Homo sapiens) (P19883 whole entry, looked up): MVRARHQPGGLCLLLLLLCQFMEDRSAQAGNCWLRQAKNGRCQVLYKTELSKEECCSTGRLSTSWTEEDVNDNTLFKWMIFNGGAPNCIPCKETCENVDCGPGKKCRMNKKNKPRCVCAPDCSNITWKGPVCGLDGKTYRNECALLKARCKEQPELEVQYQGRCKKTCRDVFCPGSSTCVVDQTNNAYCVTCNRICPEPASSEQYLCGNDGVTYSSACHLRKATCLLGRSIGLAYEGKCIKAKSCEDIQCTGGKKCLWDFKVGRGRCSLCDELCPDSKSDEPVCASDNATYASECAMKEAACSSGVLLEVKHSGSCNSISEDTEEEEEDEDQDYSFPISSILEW

[6] = molecular target: Fibroblast growth factor 2 (Homo sapiens) (UniProt P09038); experiment: basic fibroblast growth factor binding to printed compounds – biochemical, small-molecule microarray, 635/667 nm fluorescence, primary screen (AID 1133); details: FGF2, fluorescence 635/667, higher = more signal
Chain of Fibroblast growth factor 2 (Homo sapiens) (P09038 whole entry, looked up): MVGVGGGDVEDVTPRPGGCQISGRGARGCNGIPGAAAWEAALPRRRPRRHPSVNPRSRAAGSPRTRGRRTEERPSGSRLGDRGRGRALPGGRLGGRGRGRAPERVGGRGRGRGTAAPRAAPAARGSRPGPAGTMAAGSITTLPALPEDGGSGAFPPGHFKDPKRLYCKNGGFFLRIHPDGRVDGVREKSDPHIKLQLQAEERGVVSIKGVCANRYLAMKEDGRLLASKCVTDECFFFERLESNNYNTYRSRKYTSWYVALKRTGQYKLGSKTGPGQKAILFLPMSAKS

[7] = JC-1 mitochondrial potential readout, lung cancer cells – cell-based, A549, JC-1 fluorescence, basal, 24 h, 100 nL, profiling panel (AID 1138); details: higher = more signal;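 note: A549 lung adenocarcinoma cells under basal conditions with no added stimulus; test concentration not given here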
[8] = test system: Lefty1; experiment: Lefty1 protein binding to printed compounds – biochemical, small-molecule microarray, 635/667 nm fluorescence, primary screen (AID 1139); details: fluorescence 635/667, higher = more signal
[9] = test system: wheat germ agglutinin (Triticum aestivum), Alexa647-labelled; experiment: Alexa647-WGA lectin binding to printed small molecules – biochemical, small-molecule microarray, 635/667 nm fluorescence, artefact control for SMM control-protein annotation, profiling panel (AID 1140); details: WGA-A647 binding, 635 nm fluorescence, higher = more signal;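 note: score merges 667 nm feature emission with signal to noise over triplicate slides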
[10] = molecular target: Luciferin 4-monooxygenase (Photinus pyralis) (UniProt P08659); experiment: inhibition of purified Photinus pyralis luciferase – biochemical, luminescence, purified enzyme, 2006 set, primary screen (AID 1141); details: purified firefly luciferase, SteadyGlo luminescence, 30 min; higher = more signal, called active from +8 up or from −8 down;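 note: cell-free assay with purified firefly luciferase at 100 ng per well in PBS; test concentration not given here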
Chain of Luciferin 4-monooxygenase (Photinus pyralis) (P08659 whole entry, looked up): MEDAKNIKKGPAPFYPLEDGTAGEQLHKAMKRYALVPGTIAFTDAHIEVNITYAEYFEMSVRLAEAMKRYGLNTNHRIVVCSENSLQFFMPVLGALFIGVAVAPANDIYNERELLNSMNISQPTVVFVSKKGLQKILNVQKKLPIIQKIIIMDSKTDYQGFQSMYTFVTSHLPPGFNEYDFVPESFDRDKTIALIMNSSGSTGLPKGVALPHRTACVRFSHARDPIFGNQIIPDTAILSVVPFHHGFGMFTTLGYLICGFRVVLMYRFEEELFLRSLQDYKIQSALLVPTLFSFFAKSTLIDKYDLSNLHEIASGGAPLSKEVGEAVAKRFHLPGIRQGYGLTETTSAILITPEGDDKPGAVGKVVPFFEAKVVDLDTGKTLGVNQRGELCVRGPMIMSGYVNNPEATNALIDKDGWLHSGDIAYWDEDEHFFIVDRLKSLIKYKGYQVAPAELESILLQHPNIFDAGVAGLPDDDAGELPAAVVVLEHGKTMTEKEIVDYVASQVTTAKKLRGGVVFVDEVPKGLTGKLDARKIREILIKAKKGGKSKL

[11] = test system: Wnt5a (protein binding on small-molecule microarray); experiment: small molecules binding Wnt5a protein – biophysical, small-molecule microarray, 635/667 nm fluorescence, primary screen (AID 1142); details: 635 nm fluorescence, higher = more signal;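 note: fluorescence read at 667 nm with signal to noise per printed feature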
[12] = ATP-based viability of Huh7 replicon cells – cell-based, CellTiter-Glo luminescence, basal, 48 h, cytotoxicity control for HCV replication inhibitor project, primary screen (AID 1143); details: higher = more signal, called active from +8 up or from −8 down;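 note: Huh7 hepatoma cells carrying a hepatitis C replication reporter with no stimulus; test concentration not given here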
[13] = Pseudomonas biofilm growth suppression – PAO1 strain, BacTiter-Glo luminescence, LB-PBS, primary screen (AID 1144); details: P. aeruginosa PAO1 biofilm, 12 h, higher = more signal
[14] = basal CRE-LacZ reporter activity in PC12 – cell-based, unstimulated, primary screen (AID 1145); details: no forskolin, luminescence, 4.5 h, higher = more signal, called active from +8 up or from −8 down
[15] = forskolin-driven CRE-LacZ activity in PC12 – cell-based, CRE-LacZ reporter, forskolin-stimulated, primary screen (AID 1146); details: luminescence, 4.5 h, higher = more signal, called active from +8 up or from −8 down;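 note: PC12 cells with 6xCRE LacZ reporter stimulated by forskolin 10 µM; beta-galactosidase reporter signal reflecting CREB driven transcription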
[16] = molecular target: Streptavidin (Streptomyces avidinii) (UniProt P22629); experiment: compounds binding control protein streptavidin – biophysical, small-molecule microarray, 635/667 nm fluorescence, artefact control for SMM compound annotation, primary screen (AID 1147); details: higher = more signal;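 note: signal reflects streptavidin binding to arrayed compounds as a control protein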
Chain of Streptavidin (Streptomyces avidinii) (P22629 whole entry, looked up): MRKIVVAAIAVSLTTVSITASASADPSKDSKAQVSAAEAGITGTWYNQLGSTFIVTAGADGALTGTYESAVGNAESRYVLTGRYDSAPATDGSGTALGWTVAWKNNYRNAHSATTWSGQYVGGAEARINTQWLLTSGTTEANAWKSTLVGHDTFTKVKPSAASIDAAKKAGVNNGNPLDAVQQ

[17] = probe aInhba binding on compound microarray – biochemical, small-molecule microarray, 635/667 nm fluorescence, primary screen (AID 1148); details: higher = more signal;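 note: score merges 667nm spot fluorescence with signal-to-noise for antibody binding to printed compounds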
[18] = molecular target: Torsin-1A (Homo sapiens) (UniProt O14656); experiment: TOR1A wild-type binding on microarray – cell lysate, small-molecule microarray, lysate, 635/667 nm, primary screen (AID 1149); details: COS7 hTOR1A-WT lysate, 635 nm fluorescence, higher = more signal
Chain of Torsin-1A (Homo sapiens) (O14656 whole entry, looked up): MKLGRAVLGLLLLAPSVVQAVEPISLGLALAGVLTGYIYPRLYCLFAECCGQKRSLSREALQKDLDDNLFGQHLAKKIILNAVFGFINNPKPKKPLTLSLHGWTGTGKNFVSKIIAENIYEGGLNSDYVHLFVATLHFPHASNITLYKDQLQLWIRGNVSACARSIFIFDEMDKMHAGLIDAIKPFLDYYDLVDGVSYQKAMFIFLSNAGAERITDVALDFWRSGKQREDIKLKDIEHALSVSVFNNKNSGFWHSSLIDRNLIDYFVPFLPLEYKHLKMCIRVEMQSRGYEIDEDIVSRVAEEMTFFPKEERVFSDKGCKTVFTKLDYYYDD

[19] = molecular target: Torsin-1A (Homo sapiens) (UniProt O14656); experiment: torsin A mutant lysate binding on microarrays – cell lysate, small-molecule microarray, COS7 lysate, 635/667 nm fluorescence, primary screen (AID 1150); details: COS7 hTOR1A mutant lysate, 635 nm fluorescence, higher = more signal;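 note: score pools 667 nm emission and signal to noise measuring lysate protein binding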
[20] = test system: Sonic hedgehog protein (Shh); experiment: Sonic hedgehog microarray binding compounds – biochemical, small-molecule microarray, 635/667 nm fluorescence, primary screen (AID 1151); details: 635 nm fluorescence, higher = more signal;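 note: Shh protein binding to compounds spotted on small-molecule microarray slides; score combines spot fluorescence intensity with signal-to-noise across triplicate slides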

Row | SMILES | composite z-score [1] | composite z-score [2] | composite z-score [3] | composite z-score [4] | composite z-score [5] | composite z-score [6] | z-score [7] | composite z-score [8] | composite z-score [9] | z-score [10] | composite z-score [11] | z-score [12] | z-score [13] | z-score [14] | z-score [15] | composite z-score [16] | composite z-score [17] | composite z-score [18] | composite z-score [19] | composite z-score [20]
1 | O=C1C[C@@](C(=O)NC2CC2)(c2ccc([N+](=O)[O-])cc2)[C@@H](c2ccc(CO)cc2I)N1C1CCCCC1 | 0.342 | 1.24 | -0.109 | 0.895 | 1.24 | 1.27 | 1.75 | 1.14 | 0.587 | -0.234 (inactive) | 0.693 | -3.54 (inactive) | -0.691 (inactive) | 0.495 (inactive) | 0.714 (inactive) | 1.38 | 0.0785 | 0.207 | 0.461 | 2.09
2 | CO[C@H]1O[C@H](CO)[C@@H](OC(=O)Nc2ccccc2)[C@H](OC(=O)Nc2ccccc2)[C@@H]1OC(=O)Nc1ccccc1 | 0.865 | 1.25 | 0.806 | 1.01 | 1.3 | 0.412 | -0.115 | 0.464 | 0.833 | 0.713 (inactive) | 1.13 | -4.73 (inactive) | -0.309 (inactive) | 0.101 (inactive) | -0.825 (inactive) | 0.467 | 0.347 | 0.451 | 0.872 | 1.48
3 | CC[C@@H]1C=C(C(=O)O)[C@H](c2ccc(Br)cc2)N1S(=O)(=O)c1ccc(C)cc1 | 0.153 | 1.04 | 0.453 | 0.886 | 0.076 | -0.0934 | -0.785 | 0.0429 | 0.554 | 0.942 (inactive) | -0.13 | -0.141 (inactive) | 0.598 (inactive) | 0.0798 (inactive) | 0.472 (inactive) | 0.791 | 0.222 | 0.297 | 0.233 | 0.248
4 | C=C[C@H](OC)[C@@H](OC(=O)Nc1ccc(OC)cc1)c1ccc(O)c(F)c1 | 2.08 | 0.424 | -0.585 | -1.5 | -1.07 | -1.23 | -0.944 | -0.288 | -1.28 | -6.53 (inactive) | -0.311 | -3.6 (inactive) | -0.689 (inactive) | 1.24 (inactive) | 3.4 (inactive) | -1.2 | -0.179 | 0.732 | -0.11 | 0.665
5 | CC(C)[Si](C#Cc1ccc(Oc2ccccc2)cc1)(O[Si](C#Cc1ccc(Oc2ccccc2)cc1)(C(C)C)C(C)C)C(C)C | 1.69 | 0.701 | 0.0273 | 0.654 | 0.218 | 0.925 | 0.108 | 1.07 | 0.372 | -0.637 (inactive) | 0.253 | 0.479 (inactive) | -0.614 (inactive) | 0.6 (inactive) | -0.378 (inactive) | -0.286 | 0.0403 | 0.567 | 0.514 | 1.05
6 | O=C1O[C@H](c2ccccc2)[C@H](c2ccccc2)N2[C@H]1[C@@H](C(=O)N1CCCCCCC1)[C@]1(C(=O)Nc3ccc(C#CCCO)cc31)[C@H]2c1ccccc1OCCO | 3.55 | 1.36 | 5.56 | 1.02 | 1.58 | 1.16 | 0.372 | 1.93 | 1.64 | -1.35 (inactive) | 2.73 | -3.61 (inactive) | 0.999 (inactive) | -0.698 (inactive) | -1.19 (inactive) | 4.08 | 2.33 | 3.84 | 3.83 | 2.53
7 | CC(C)C(O)C1C=CC2C(=O)NC(=O)C2N1Nc1ccc(Cl)cc1Cl (stereo not given) | 1.03 | 1.19 | 1.08 | 0.921 | 0.345 | -0.292 | -0.518 | -0.556 | 1.35 | -0.089 (inactive) | -0.0055 | -0.158 (inactive) | 0.0631 (inactive) | 0.246 (inactive) | 0.0675 (inactive) | -0.204 | -0.0791 | 0.41 | 0.794 | 0.292
8 | COC(=O)[C@@]1(Cc2ccccc2)[C@H]2c3cc(C(=O)N4CCCC4)n(Cc4ccc(S(C)(=O)=O)cc4)c3C[C@H]2CN1C(=O)c1ccccc1 | 1.27 | 1.27 | 2.05 | 1 | 1.03 | -0.771 | 0.687 | -0.07 | 1.08 | 1.3 (inactive) | -0.0831 | -1.22 (inactive) | 0.779 (inactive) | 0.959 (inactive) | 0.266 (inactive) | 2.21 | 0.401 | 0.758 | 0.81 | -0.344
9 | C=CCNC(=O)[C@@H]1[C@H]2C(=O)O[C@H](c3ccccc3)[C@H](c3ccccc3)N2[C@H](c2ccc(O)cc2)[C@@]12C(=O)Nc1ccc(C#CCNC(N)=O)cc12 | -0.22 | -0.222 | 0.186 | -0.609 | 0.842 | -0.598 | -1.27 | 0.538 | 0.414 | -0.895 (inactive) | -0.525 | -0.0804 (inactive) | -0.233 (inactive) | 1.21 (inactive) | -0.434 (inactive) | -0.325 | -0.339 | -0.138 | 0.121 | 0.316
10 | CC(C)NC(=O)[C@@]1(C)c2ccccc2C(=O)N(Cc2cc(C(F)(F)F)cc(C(F)(F)F)c2)[C@H]1c1ccc(CO)cc1 | -0.229 | 0.272 | 0.0662 | -0.285 | -0.101 | -0.741 | 1.21 | -0.146 | -0.568 | -0.734 (inactive) | -0.533 | -3.78 (inactive) | 1.03 (inactive) | 0.648 (inactive) | -0.405 (inactive) | -0.417 | -0.269 | -0.979 | -0.723 | -0.328

Reference: PubChem BioAssay
